Compounds without any hit were thinned out: in the full panel of roughly 83,000, 20% have a hit.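 Cell lines were cultured in 96-well plates, exposed to a single compound concentration, and assessed for percent growth 48 hours later.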 Unmarked numbers belong to inactive results. The calls were made as follows: active = growth percent below 10; inactive = the rest.

Our source for the growth values is PubChem BioAssay (NCI).

This assay concerns DU-145 prostate. Nature of the assay: NCI-60 one-dose screen, 48 h (100 = growth as untreated, 0 = no growth, -100 = all killed). To be noted: 10 µM unless noted.
In the case of `N#CCCN=Nc1c(O)[nH]c2ccc([N+](=O)[O-])cc12`, the growth is 111%.

For the compound `COc1cc(-c2ccc3c(c2)NC(=O)/C3=C\c2ccc[nH]2)ccc1O`, the growth was 17.8%.

As for `C=C(C)[C@@H]1CC[C@]2(C(N)=O)CC[C@]3(C)[C@H](CC[C@@H]4[C@@]5(C)C/C(=C/c6ccco6)C(=O)C(C)(C)[C@@H]5CC[C@]43C)[C@@H]12`, the growth was 92.6%.

As to `O=C1Nc2c(ccc(Cl)c2Cl)/C1=C\c1cc(C(F)(F)F)cc(C(F)(F)F)c1`, the growth was 24.8%.

In the case of `COc1cc2c(cc1-c1c(C)noc1C)ncc1nc(C3CCOCC3)n([C@@H](C)COC(F)F)c12`, the growth is 73.1%.

As for `O=C1Nc2c(ccc(Cl)c2Cl)/C1=C\c1ccc(C(F)(F)F)cc1`, the growth is 97.3%.

Turning to `C[n+]1ccccc1/C=C/c1ccc2cccc(O)c2n1`, the growth is 102%.

Turning to `COc1ccc(/C=C/c2nc3ccccc3nc2/C=C/c2ccc(OC)cc2)cc1`, the growth is 105%.

For `C=CC(=O)Nc1cccc(-c2nc(SC)nc(NCCN3CCOCC3)c2C#N)c1`, the growth is 94.7%.

As for `COc1cc2nc(N3CCCC3)nc(NCc3ccccc3)c2cc1OC`, the growth is 80.9%.

Consider `COc1cc(CNc2oc(-c3ccccc3)c(-c3ccccc3)c2C#N)cc(CN2CCN(C)CC2)c1O`, for which the growth is 59.9%.

For `O=C(/C=C/c1cc(CN2CCOCC2)c(O)c2ncccc12)c1cc(CN2CCOCC2)c(O)c2ncccc12`, the growth was 26.9%.

With `CSc1nc(NCCO)c(C#N)c(-c2cccc([N+](=O)[O-])c2)n1`, the growth was 108%.
